Values joined by “and” are separate entries in the source; they are usually repeats but may differ in a detail not shown here. Equal values may be shown once. In all, about 5,500 compounds went through this assay and about 2,000 (36%) were called active. Inconclusive results (about 18%) are left out. Rule as the data show it: active = normalized growth mostly below about 0.91 (no sharp cut-off); inconclusive = no clear call, values can overlap the other calls; inactive = mostly above about 0.92. The list shows a part of the results.
Test: chemical genetic growth profiling, strain panel (AID 1159580);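 also: tested at 20 µM; growth read once vehicle control cultures reached saturation at 30 °C; 1 = growth at the plate median or of vehicle wells; lower values mean less growth of the strain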
Settings: S. cerevisiae deletion strains, growth OD

Measured: normalized growth

CN(C)c1nc(N(C)C)nc(N(C)C)n1
inactive: locus YAL021C, strain ccr4, active compounds read low 0.992 | locus YAL026C, strain drs2, active compounds read low 0.979 | locus YAL030W, strain snc1, active compounds read low 1 | locus YAL040C, strain CLN3, active compounds read low 0.972 | locus YBL061C, strain skt5, active compounds read low 0.959 | locus YBR009C, strain hhf1, active compounds read low 0.97 | locus YBR021W, strain FUR4, active compounds read low 1 | locus YBR023C, strain chs3, active compounds read low 0.969 | locus YBR171W, strain sec66, active compounds read low 0.976 | locus YBR229C, strain ROT2, active compounds read low 1.01 | locus YBR231C, strain swc5, active compounds read low 0.971 | locus YBR279W, strain paf1, active compounds read low 1.01 | locus YCL011C, strain gbp2, active compounds read low 0.959 | locus YCL016C, strain dcc1, active compounds read low 0.966 | locus YCL029C, strain bik1, active compounds read low 1.03 | locus YCL061C, strain MRC1, active compounds read low 0.979 | locus YCL069W, strain vba3, active compounds read low 0.986 | locus YCR088W, strain abp1, active compounds read low 0.989 | locus YDL005C, strain med2, active compounds read low 0.984 | locus YDL035C, strain GPR1, active compounds read low 1.02 | locus YDL040C, strain nat1, active compounds read low 0.991 | locus YDL074C, strain BRE1, active compounds read low 0.991 | locus YDL101C, strain DUN1, active compounds read low 1.01 | locus YDL134C, strain PPH21, active compounds read low 1.01 | locus YDL185W, strain tfp1, active compounds read low 1.02 | locus YDL192W, strain arf1, active compounds read low 1.02 | locus YDR001C, strain nth1, active compounds read low 0.977 | locus YDR069C, strain doa4, active compounds read low 0.979 | locus YDR101C, strain arx1, active compounds read low 1.01 | locus YDR137W, strain rgp1, active compounds read low 0.924 | locus YDR150W, strain NUM1, active compounds read low 1 | locus YDR159W, strain sac3, active compounds read low 0.963 | locus YDR162C, strain NBP2, active compounds read low 1.02 | locus YDR195W, strain ref2 0.998 | locus YDR297W, strain sur2, active compounds read low 0.981 | locus YDR318W, strain mcm21, active compounds read low 1.02 | locus YDR334W, strain swr1, active compounds read low 0.942 | locus YDR335W, strain msn5, active compounds read low 0.97 | locus YDR363W, strain ESC2, active compounds read low 1.03 | locus YDR388W, active compounds read low 1.02 | locus YDR392W, strain spt3, active compounds read low 0.899 | locus YDR502C, strain sam2, active compounds read low 1.01 | locus YEL003W, strain gim4, active compounds read low 0.987 | locus YEL037C, strain rad23, active compounds read low 0.988 | locus YEL061C, strain CIN8 (second series), active compounds read low 0.976 | locus YEL061C, strain CIN8, active compounds read low 1 | locus YER002W, strain NOP16, active compounds read low 0.995 | locus YER015W, strain faa2, active compounds read low 0.969 | locus YER016W, strain bim1, active compounds read low 0.987 | locus YER110C, active compounds read low 1.02 | locus YER111C, strain swi4, active compounds read low 0.981 | locus YER155C, strain BEM2 (second series), active compounds read low 0.975 | locus YER155C, strain BEM2, active compounds read low 1 | locus YER167W, strain BCK2, active compounds read low 1.01 | locus YFR010W, strain ubp6, active compounds read low 0.956 | locus YGL078C, strain dbp3, active compounds read low 1.01 | locus YGL086W, strain mad1, active compounds read low 1 | locus YGL167C, strain pmr1, active compounds read low 0.975 | locus YGL173C, strain kem1, active compounds read low 0.959 | locus YGL227W, strain vid30, active compounds read low 0.989 | locus YGL240W, strain doc1, active compounds read low 0.966 | locus YGL248W, strain PDE1, active compounds read low 1.01 | locus YGL253W, strain hxk2, active compounds read low 0.987 | locus YGR078C, strain PAC10, active compounds read low 1 and 0.999 | locus YGR135W, strain pre9, active compounds read low 1.03 | locus YGR252W, strain gcn5, active compounds read low 1.05 | locus YHR013C, strain ard1, active compounds read low 0.964 | locus YHR027C, strain rpn1, active compounds read low 0.959 | locus YHR030C, strain SLT2, active compounds read low 1.01 and 0.974 | locus YHR079C, strain IRE1 (second series), active compounds read low 1.02 | locus YHR079C, strain IRE1, active compounds read low 0.981 | locus YHR094C, strain hxt1, active compounds read low 1.02 | locus YHR129C, strain ARP1, active compounds read low 1.01 | locus YHR142W, strain chs7, active compounds read low 0.929 | locus YHR200W, strain rpn10, active compounds read low 1.02 | locus YIL066C, strain RNR3, active compounds read low 1.01 | locus YIL073C, strain SPO22, active compounds read low 1.09 | locus YIL125W, strain kgd1, active compounds read low 1.02 | locus YIR030C, strain dcg1, active compounds read low 1.03 | locus YJL092W, strain hpr5, active compounds read low 0.988 | locus YJL095W, strain BCK1 (second series), active compounds read low 0.975 | locus YJL095W, strain BCK1, active compounds read low 1 and 0.97 | locus YJL115W, strain asf1, active compounds read low 0.959 | locus YJL129C, strain trk1, active compounds read low 0.999 | locus YJL134W, strain LCB3, active compounds read low 1.01 | locus YJL154C, strain vps35, active compounds read low 0.986 | locus YJL164C, strain tpk1, active compounds read low 0.989 | locus YJL166W, strain qcr8, active compounds read low 0.958 | locus YJL168C, strain set2, active compounds read low 1.01 | locus YJL187C, strain SWE1 (second series), active compounds read low 1 | locus YJL187C, strain SWE1, active compounds read low 0.978 | locus YJR043C, strain POL32, active compounds read low 1.01 | locus YJR066W, strain TOR1, active compounds read low 0.947
